Mot1-301 SUMO – inhibitors of SUMOylation pathway: yeast Mot1-301 growth rescue. growth rescue, % at 18.8 µM. S. cerevisiae Mot1-301 growth rescue, ATP luminescence, 38.5C; percent above DMSO median, 100 means doubled. AID 2716. 320,000 compounds, 1% hits;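 active = every valid replicate shows activation above 250% relative to neutral control wells; inactive = the rest, any valid replicate at or below 250%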;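 note: OY570 slx delta 5 strain wells were the positive control but not used for scaling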
MEKK2wt PB1 HTS – raises or lowers MEK5 binding to wildtype human MEKK2 PB1 domain; bead flow cytometry, Alexa488-MEK5 binding to MEKK2 WT; actives lie on both sides; Q9Y2U5; 290,000 compounds, 1.1% hits; binding response (% of control), % at 10 µM; in the data active = binding response below about 67% or above about 130%
MEKK2 mut-MEK5 – signal of MEK5 binding to mutant human MEKK2 PB1 domain. bead flow cytometry, Alexa488-MEK5 binding to MEKK2 mutant. percent response, % at 10 µM. 290,000 compounds, 0.35% hits; in the data active = percent response above about 24%, passing the limit was not always enough
MEKK3 PB1 HTS – raises or lowers MEK5 binding to the human MEKK3 PB1 domain; Q99759; bead-based flow cytometry, Alexa488-MEK5 binding to MEKK3; actives lie on both sides; 0 = blocked by unlabeled MEK5, 100 = vehicle; binding response (% of control), % at 10 µM; 290,000 compounds, 1.4% hits;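 active = binding response more than 3 SD above or below the average of its plate-row segment, actives on both sides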;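 note: Alexa488 bead fluorescence after subtracting the streptavidin-only scavenger bead signal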
Target sequence (Q99759 whole entry, looked up, the tested form may be a part): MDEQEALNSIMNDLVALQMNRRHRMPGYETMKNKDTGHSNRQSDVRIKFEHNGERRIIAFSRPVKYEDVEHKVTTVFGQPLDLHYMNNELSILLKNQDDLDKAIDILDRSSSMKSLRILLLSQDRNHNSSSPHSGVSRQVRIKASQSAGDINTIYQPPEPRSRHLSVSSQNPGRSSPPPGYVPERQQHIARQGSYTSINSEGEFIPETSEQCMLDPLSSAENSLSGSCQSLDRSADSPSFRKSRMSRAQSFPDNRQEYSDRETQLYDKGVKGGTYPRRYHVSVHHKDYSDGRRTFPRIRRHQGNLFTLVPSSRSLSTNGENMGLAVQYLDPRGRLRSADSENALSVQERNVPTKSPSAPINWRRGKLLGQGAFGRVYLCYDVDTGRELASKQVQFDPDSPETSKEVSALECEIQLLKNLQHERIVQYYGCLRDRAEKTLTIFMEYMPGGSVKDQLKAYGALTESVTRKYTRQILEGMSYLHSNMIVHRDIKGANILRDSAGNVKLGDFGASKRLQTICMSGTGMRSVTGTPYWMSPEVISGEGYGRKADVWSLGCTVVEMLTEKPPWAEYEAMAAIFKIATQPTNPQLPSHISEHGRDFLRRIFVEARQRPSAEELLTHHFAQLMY
CHT PAM – human CHT allosteric activation; CHT-expressing cells, membrane potential dye, choline EC20; hits give high values; LV-AA mutant CHT in HEK293 cells; B-score at 10 µM; Q9GZV3; AID 488977; 310,000 compounds, 0.49% hits;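 active = initial fluorescence not abnormally high and integrated response B-score, plate-corrected, over 3 SD above library mean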
CHT inh – inhibitors of human choline transporter CHT; B-score at 10 µM; Q9GZV3; CHT-expressing cells, membrane potential dye, choline response; hits give low values; 310,000 compounds, 0.86% hits;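 active = B-score over 3 SD under the library average, and starting fluorescence ratio not unusually high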;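 note: choline stimulus applied at its EC90 after an EC20 pre-addition; B-score computed on integrated fluorescence ratio after choline addition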
CHT act confirm – confirmation of human choline transporter (CHT) activators | CHT-expressing cells, membrane potential dye fluorescence (FDSS); % of choline EC20–EC90 response window; HEK293 expressing CHT LV-AA mutant; choline added at its EC20 | activation, % at 10 µM | 2,500 compounds, 91% hits | shares compounds with CHT PAM;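 active = primary screen active, with duplicate mean activation above negative control mean plus 3 SD, cut at about 11% in these data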
HEK293 MP dye – CHT activator counter-screen hit in parental HEK293 cells; ratio readout change at 10 µM, hits read low; AID 623908; shares compounds with CHT PAM; 2,500 compounds, 62% hits; membrane potential dye fluorescence (FDSS); measured after EC20 choline addition;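 active = duplicate-averaged ratio beyond 3 SD from buffer wells, up or down, though filed actives are nearly all decreases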
Numbers without * were called inactive; i = inactive; . = no result shown. Most compounds without a hit are left out; they make up all but 4.1% or so of the library.

SMILES | Mot1-301 SUMO | MEKK2wt PB1 HTS | MEKK2 mut-MEK5 | MEKK3 PB1 HTS | CHT PAM | CHT inh | CHT act confirm | HEK293 MP dye
COc1ccc(CCNC(=O)C(=O)NCc2cccs2)cc1OC | 134.3 | 106.0 | 8.0 | 104.0 | i | i | . | .
COc1ccc2c(c1)c1ncn(CCCN3CCOCC3)c(=O)c1n2C | -6.3 | 113.0 | 7.0 | 110.0 | i | i | 44.3* | -39.5*
CC(C)(C)c1nn(-c2ccccc2)c2[nH]c(=O)c(C=O)cc12 | 7.2 | 98.0 | 3.0 | 104.0 | i | i | . | .
COC(=O)c1ccc(N2CCN(C)CC2)c(NC(=O)c2cccnc2)c1 | 11.4 | 84.0 | -14.0 | 88.0 | 10.3* | i | 51.8* | -101*
COc1cc(OC)cc(C2=NCCN2)c1 | 12.8 | 91.0 | -1.0 | 96.0 | i | i | 35.2* | -43.5*
C=CCSc1nc2c(C(=O)OCC)nnn2c2ccccc12 | -12.8 | 99.0 | 4.0 | 103.0 | i | i | . | .
COc1cc(SC)ccc1C(=O)N1CCN(c2ccccc2)CC1 | 5.3 | 92.0 | -11.0 | 106.0 | i | i | . | .
CC(=O)Nc1cccc(OCC(=O)NS(=O)(=O)c2ccc(Cl)cc2)c1 | 7.3 | 100.0 | 0.0 | 100.0 | i | i | . | .
N=c1c2c3c(sc2ncn1CCCO)CCCC3 | -16.7 | 106.0 | 6.0 | 104.0 | 9.53* | i | 26.5* | -56.1*
O=c1nc2n(c3ncccc13)CCCCC2 | -11.4 | 95.0 | -1.0 | 101.0 | i | i | . | .
COc1ccc(-n2cc(CNCC3CCOCC3)c(-c3cccc(F)c3)n2)cc1 | 7.0 | 122.0 | 0.0 | 110.0 | i | i | . | .
COc1cc(/C=N/Nc2nncc3ccccc23)cc(OC)c1OC | -13.1 | 98.0 | -2.0 | 100.0 | 7.6* | i | 39.9* | -47.9*
COc1ccc2nc(N(CCN(C)C)C(=O)/C=C/c3cccs3)sc2c1 | 3.9 | 137.0 | 11.0 | 107.0 | 7.18* | i | 34.5* | -31.6*
O=C(COC(=O)c1ccc2c(c1)C(=O)N(Cc1ccncc1)C2=O)Nc1cccc2ccccc12 | -10.4 | 104.0 | 2.0 | 106.0 | i | i | . | .
C=CCn1c(COc2ccccc2F)nnc1SCC(=O)Nc1cc2oc3ccccc3c2cc1OC | -4.9 | 107.0 | 16.0 | 109.0 | i | i | . | .
Cc1ccn2c(NC3CCCC3)c(-c3ccncc3)nc2c1 | -0.3 | 105.0 | -4.0 | 112.0 | 7.16* | i | 47.0* | -63*
CN(C)Cc1c(C(=O)N/N=C/c2ccncc2)nnn1-c1nonc1N | 40.3 | 107.0 | 6.0 | 105.0 | i | i | . | .
CCOC(=O)c1cnc2ccc(OCC)cc2c1N1CCN(C)CC1 | 57.5 | 114.0 | 11.0 | 113.0 | 8.37* | i | 40.7* | -39.6*
CC1(C(=O)c2ccccc2)C2c3c(ccc4ccccc34)OC(=O)C21C(=O)N1CCOCC1 (configuration not stated) | -1.9 | 93.0 | 10.0 | 92.0 | 7.32* | i | 15.8* | i
COc1ccc2nc(C)cc(SCC(=O)N3CCCCC3)c2c1 | -2.2 | 91.0 | -6.0 | 91.0 | i | i | 31.8* | -45.2*
CCOC(=O)c1ccc(CNC(=O)C2CCC(=O)N(CCc3ccccc3)C2)o1 (configuration not stated) | -3.3 | 104.0 | 3.0 | 102.0 | i | i | . | .
O=C(c1ccc(Cl)cc1)c1cc([N+](=O)[O-])ccc1N1CCOCC1 | 10.6 | 81.0 | -7.0 | 79.0 | i | i | 49.9* | i

Bioassay records deposited in PubChem BioAssay by several laboratories.
